The text below walks through data of PubChem BioAssay (NCATS).

SMILES strings stand for the structures. Results filed as inconclusive are left out. A call without a number means that no potency is given here. The source made the active and inactive calls. Calls come from the whole dose curve; as a rule, active = well fitted curve in the direction sought with a large enough effect; inconclusive = small, poorly fitted or top-dose-only effect, or another doubt; inactive = no such curve, though single readings can be large; an effect the other way counts as inactive or inconclusive.

One assay is described as follows: qHTS for Inhibitors of Plasmodium falciparum (7G8) proliferation (AID 504316). Note: nearly all actives have a fitted effect of over 65% in size. Note: potency is the fitted concentration of half-maximal effect. Particulars: P. falciparum 7G8 in erythrocytes, SYBR Green DNA, 72 h; series mostly up to 6.7 µM. The essentials:
(§1)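 Erythrocytes infected with P. falciparum line (0.3% parasitemia, 2.5% hematocrit final) incubated with compounds 72 h at 37 °C, 5% CO2; SYBR Green lysis buffer added, fluorescence read next day. Normalized to 0.29 uM artemisinin and DMSO.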
On the technique in general: Quantitative high-throughput screening tests each substance at several concentrations.
As to `COc1ccc(C=CC2=CC3(C)CC2(C)C(c2ccc(OC)cc2)CC3=O)cc1` (configuration not stated), the Potency was 1690 nM (active). Turning to `CCOC(=O)OC[C@H]1O[C@H](C#Cc2ccccc2)C=C[C@H]1OC(=O)OCC`, the Potency is 1510 nM (active). Turning to `CC1(OC(=O)C2CCCC2)C(=O)C=C2C=C(c3ccsc3)N(c3ccc(CO)cc3)C=C2C1=O` (configuration not stated), the Potency result was “inactive”. `COc1ccc([C@]23Cc4cc(C#N)ccc4[C@H](O2)c2c(cc(-c4ccccc4)oc2=O)O3)cc1`: the Potency is 1350 nM (active). Regarding `COc1ccc(O[C@H]2C=C[C@@H](c3ccccc3)O[C@H]2COC(=O)CCC(C)=NO[C@H](C)c2cn([C@H](CO)Cc3ccccc3)nn2)cc1`, the Potency was 1510 nM (active). As for `CCOC(=O)CN1C(=O)N[C@@H](c2cccc(C(F)(F)F)c2)C(C(=O)OC)=C1C`, the Potency result was “inactive”. Same read-out and setting: in the case of `CCCCC1=CC2=CC(=O)C(C)(OC(=O)CC)C(=O)C2=CN1Cc1ccc2c(c1)OCO2` (configuration not stated) it was “inactive”. On to `CCN(CC)CCCN1C=C2C(=O)C(C)(OC(=O)c3cccs3)C(=O)C=C2C=C1CCCC(=O)OC` (configuration not stated), for which the Potency result is “inactive”. The same measure, in the same setting: in the case of `CCCCCC(=O)c1cc(CC(C(=O)OC)C(=O)OC)cc2cc(OC)c(OC)cc12` it was “inactive”; in that of `CC1(OC(=O)C2CCCC2)C(=O)C=C2C=C(c3ccsc3)N(c3ccccc3)C=C2C1=O` (configuration not stated), “inactive”; in that of `CCCCn1c(C)cc2c(c1=O)[C@H]1O[C@](c3ccsc3)(Cc3ccccc31)O2`, 1690 nM (active). In the case of `CC(C)CN1C=C2C(=O)C(C)(OC(=O)CCc3ccccc3)C(=O)C=C2C=C1c1ccc(C#N)cc1` (configuration not stated), the Potency entry is “inactive”. The same measure, in the same setting: the result for `CCN1C(=O)N(C)[C@@H](c2ccccc2)C(C(C)=O)=C1C` reads “inactive”; that for `CCN1C(=O)N(S(=O)(=O)c2ccc(C)cc2)[C@@H](c2ccccc2)C(C(=O)OC)=C1C`, “inactive”. For `CCCCC1=CC2=C(c3ccco3)C(=O)C(C)(OC(=O)c3ccc(OC)cc3)C(=O)C2=CN1C1CCCC1` (configuration not stated), the Potency entry was “inactive”. Turning to `COC(=O)C(C(=O)OC)[C@@H]1c2ccccc2[C@H]2C(=C[C@@H](C)[C@H]3C(=O)N(c4ccccc4)C(=O)[C@H]32)N1C(=O)OC`, the Potency entry was “inactive”. Same read-out and setting: in the case of `COC(=O)c1ccccc1S(=O)(=O)N1CCc2nc(COc3ccccc3)c3c(c2C1)CO[C@@H](C)C3` it was “inactive”; in that of `CCN(CC)CCCN1C=C2C(=O)C(C)(OC(=O)CCc3ccccc3)C(=O)C=C2C=C1c1ccc(C#N)cc1` (configuration not stated), “inactive”; in that of `C[C@H]1Cc2c(-c3ccccc3)nc3c(c2CO1)CN(C(=O)NCCc1c[nH]c2ccccc12)CC3`, “inactive”.

The next assay is described as follows: qHTS for Inhibitors of Plasmodium falciparum (HB3) proliferation (AID 504318). Note: nearly all actives have a fitted effect of over 60% in size. Note: potency is the fitted concentration of half-maximal effect. Particulars: P. falciparum HB3 in erythrocytes, SYBR Green DNA, 72 h; series mostly up to 7.21 µM. The gist of the method: as §1
On to `CC1(OC(=O)C2CCCC2)C(=O)C=C2C=C(c3ccsc3)N(c3ccc(CO)cc3)C=C2C1=O` (configuration not stated), for which the Potency entry was “inactive”.

`CCCCS(=O)(=O)N1C2=NC(C(=O)OC)=C(C(=O)OC)[C@@H]3N(Cc4ccccc4)c4ccccc4[C@]23C[C@H]1C(=O)OC`: the Potency was 2390 nM (active). Consider `O=C1C=CC2(OCCCO2)C(Br)=C1CO`, for which the Potency entry is “inactive”. Still for that read-out and setting: the result for `COC(=O)C1=C(C(=O)OC)[C@@H]2N(Cc3ccccc3)c3ccccc3[C@@]23C[C@@H](C(=O)OC)N(S(=O)(=O)c2ccc(OC)cc2)C3=N1` reads 1900 nM (active). As to `CCCCC1=CC2=CC(=O)C(C)(OC(=O)CC)C(=O)C2=CN1Cc1ccc2c(c1)OCO2` (configuration not stated), the Potency entry is “inactive”.

`COCOc1ccc(OC)cc1C(=O)C=Cc1ccc(OC)c(Br)c1`: the Potency is 1690 nM (active). Still for that read-out and setting: the result for `CC1(OC(=O)C2CCCC2)C(=O)C=C2C=C(c3ccsc3)N(c3ccccc3)C=C2C1=O` (configuration not stated) reads “inactive”; that for `CC(C)CN1C=C2C(=O)C(C)(OC(=O)CCc3ccccc3)C(=O)C=C2C=C1c1ccc(C#N)cc1` (configuration not stated), “inactive”. On the same count and under the same terms, in the case of `CC(C)Nc1oc(-c2ccccc2)nc1C=Cc1ccccc1` it was 1900 nM (active); in that of `COCCN1C(=O)N[C@@H](c2cccc(F)c2)C(C(=O)OC)=C1C`, “inactive”; in that of `CCN1C(=O)N(S(=O)(=O)c2ccc(C)cc2)[C@@H](c2ccccc2)C(C(=O)OC)=C1C`, “inactive”. The same measure, in the same setting: in the case of `CCCCC1=CC2=C(c3ccco3)C(=O)C(C)(OC(=O)c3ccc(OC)cc3)C(=O)C2=CN1C1CCCC1` (configuration not stated) it was “inactive”; in that of `CCN(CC)CCCN1C=C2C(=O)C(C)(OC(=O)CCc3ccccc3)C(=O)C=C2C=C1c1ccc(C#N)cc1` (configuration not stated), “inactive”. As to `C[C@H]1Cc2c(-c3ccccc3)nc3c(c2CO1)CN(C(=O)NCCc1c[nH]c2ccccc12)CC3`, the Potency entry was “inactive”.

A short description of a further assay: qHTS for Inhibitors of Plasmodium falciparum (CP250) proliferation (AID 504320). The following applies: P. falciparum CP250 in erythrocytes, SYBR Green DNA, 72 h; series mostly up to 6.7 µM. The essentials: as §1
Regarding `COc1ccc(C=CC2=CC3(C)CC2(C)C(c2ccc(OC)cc2)CC3=O)cc1` (configuration not stated), the Potency result is “inactive”.

Take `COC(=O)N1C(/C=C/c2ccc3c(c2)OCO3)=Cc2ccccc2C1CC(C)=O` (configuration not stated): the Potency entry was “inactive”. As for `CCOC(=O)OC[C@H]1O[C@H](C#Cc2ccccc2)C=C[C@H]1OC(=O)OCC`, the Potency entry was “inactive”. Still for that read-out and setting: the result for `CC1(OC(=O)C2CCCC2)C(=O)C=C2C=C(c3ccsc3)N(c3ccc(CO)cc3)C=C2C1=O` (configuration not stated) reads “inactive”. Turning to `COc1ccc([C@]23Cc4cc(C#N)ccc4[C@H](O2)c2c(cc(-c4ccccc4)oc2=O)O3)cc1`, the Potency result was “inactive”. The same measure, in the same setting: the result for `COc1ccc(O[C@H]2C=C[C@@H](c3ccccc3)O[C@H]2COC(=O)CCC(C)=NO[C@H](C)c2cn([C@H](CO)Cc3ccccc3)nn2)cc1` reads “inactive”. Turning to `CCCCc1cc2c(cn1)=C(OC(=O)c1ccc(Cl)nc1)C(C)(OC(=O)CC)C(=O)C=2` (configuration not stated), the Potency entry was “inactive”. The same measure, in the same setting: in the case of `CCOC(=O)CN1C(=O)N[C@@H](c2cccc(C(F)(F)F)c2)C(C(=O)OC)=C1C` it was “inactive”; in that of `CCCCCCC#C[C@@H]1C=C[C@H](OC(C)=O)[C@@H](COC(C)=O)O1`, “inactive”; in that of `O=C1C=CC2(OCCCO2)C(Br)=C1CO`, “inactive”. On the same count and under the same terms, the result for `CCCCC1=CC2=CC(=O)C(C)(OC(=O)CC)C(=O)C2=CN1Cc1ccc2c(c1)OCO2` (configuration not stated) reads “inactive”. The same measure, in the same setting: in the case of `CCN(CC)CCCN1C=C2C(=O)C(C)(OC(=O)c3cccs3)C(=O)C=C2C=C1CCCC(=O)OC` (configuration not stated) it was “inactive”; in that of `COC(=O)c1ccccc1S(=O)(=O)N1CCc2nc(-c3ccc(OC)cc3C)c3c(c2C1)CO[C@@H](c1ccccc1)C3`, “inactive”; in that of `CCCCCC(=O)c1cc(CC(C(=O)OC)C(=O)OC)cc2cc(OC)c(OC)cc12`, “inactive”. `COc1cccc(CC(=O)N2CCc3nc(-c4ccc(OC)cc4C)c4c(c3C2)CO[C@@H](c2ccccc2)C4)c1`: the Potency result was “inactive”.

Take `COc1ccc(CN2C=C3C(=O)C(C)(OC(=O)CCc4ccccc4)C(=O)C=C3C=C2c2ccc(C#N)cc2)cc1` (configuration not stated): the Potency entry was “inactive”. For the molecule `CC1(OC(=O)C2CCCC2)C(=O)C=C2C=C(c3ccsc3)N(c3ccccc3)C=C2C1=O` (configuration not stated), the Potency entry is “inactive”. Turning to `CCCCn1c(C)cc2c(c1=O)[C@H]1O[C@](c3ccsc3)(Cc3ccccc31)O2`, the Potency result is “inactive”. On to `COc1cc2c(cc1OC)[C@@H]1O[C@](CCCCN3C(=O)c4ccccc4C3=O)(C2)OC2=C1C(=O)CCC2`, for which the Potency result was “inactive”. With `CC(C)CN1C=C2C(=O)C(C)(OC(=O)CCc3ccccc3)C(=O)C=C2C=C1c1ccc(C#N)cc1` (configuration not stated), the Potency result was “inactive”. Consider `CC(C)Nc1oc(-c2ccccc2)nc1C=Cc1ccccc1`, for which the Potency entry was “inactive”.

Turning to `CCN1C(=O)N(C)[C@@H](c2ccccc2)C(C(C)=O)=C1C`, the Potency entry is “inactive”.

With `COC(=O)C1=C(C(=O)OC)[C@@H]2Nc3ccccc3[C@@]23C[C@@H](C(=O)OC)N(S(=O)(=O)c2ccc(C(F)(F)F)cc2)C3=N1`, the Potency entry was “inactive”.

Take `COCCN1C(=O)N[C@@H](c2cccc(F)c2)C(C(=O)OC)=C1C`: the Potency entry is “inactive”.

Take `COC(=O)C1=C(C(=O)OC)[C@@H]2N(C)c3ccc(OC)cc3[C@@]23C[C@@H](C(=O)OC)N(S(=O)(=O)c2ccc([N+](=O)[O-])cc2)C3=N1`: the Potency entry was “inactive”.

Consider `CCN1C(=O)N(S(=O)(=O)c2ccc(C)cc2)[C@@H](c2ccccc2)C(C(=O)OC)=C1C`, for which the Potency entry is “inactive”.

Regarding `CCCCC1=CC2=C(c3ccco3)C(=O)C(C)(OC(=O)c3ccc(OC)cc3)C(=O)C2=CN1C1CCCC1` (configuration not stated), the Potency entry was “inactive”. `COC(=O)C(C(=O)OC)[C@@H]1c2ccccc2[C@H]2C(=C[C@@H](C)[C@H]3C(=O)N(c4ccccc4)C(=O)[C@H]32)N1C(=O)OC`: the Potency result is “inactive”. Still for that read-out and setting: the result for `COC(=O)c1ccccc1S(=O)(=O)N1CCc2nc(COc3ccccc3)c3c(c2C1)CO[C@@H](C)C3` reads “inactive”; that for `CCN(CC)CCCN1C=C2C(=O)C(C)(OC(=O)CCc3ccccc3)C(=O)C=C2C=C1c1ccc(C#N)cc1` (configuration not stated), “inactive”. On to `CC(=O)OC[C@H]1O[C@H](C#Cc2ccc(C)cc2C)C=C[C@H]1OC(C)=O`, for which the Potency entry was “inactive”. Turning to `C[C@H]1Cc2c(-c3ccccc3)nc3c(c2CO1)CN(C(=O)NCCc1c[nH]c2ccccc12)CC3`, the Potency result was “inactive”.

Consider `COc1ccc(-c2nc(-c3ccccc3)c(Nc3c(C)cccc3C)o2)cc1`, for which the Potency entry is “inactive”.

`COC(=O)C1=C(C(=O)OC)[C@@H]2N(Cc3ccccc3)c3ccccc3[C@@]23C[C@@H](C(=O)OC)N(S(=O)(=O)c2cccs2)C3=N1`: the Potency entry was “inactive”.
